# Screening data from PubChem.
# Abeta rescue = A-beta toxicity reversal in yeast | yeast expressing A-beta42, growth rescue, OD600, 48 h; response scale: 0% DMSO, 100% iron-clioquinol control | Potency, µM (top dose mostly 46.1 µM), actives largely listed as activators | hit rate 0.063% among 410,000; also: nearly all actives have a fitted effect of over 55% in size
#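 Yeast growth medium received pinned compounds, then yeast cells expressing toxic A-beta were added; plates incubated at 30 C for 48 hr. Growth read as absorbance at 600 nm, normalized to DMSO and equimolar FeCl3 plus clioquinol controls.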
# Mito fusion act = blocks mitochondrial division or promotes mitochondrial fusion | S. cerevisiae fusion-defective mutant growth rescue, CellTiterGlo 48 h | Potency, µM (titrated, usually from 46.1 µM), for inactives: top-dose growth rescue (activation), most hits filed as activators | hit rate 0.23% among 320,000; also: % of control where 0% means no effect; nearly all actives have a fitted effect of over 45% in size
#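 Compounds are tested for their ability to restore growth of mitochondrial fusion-defective yeast strains at non-permissive 37C in YPEG medium over 48 hours. Viability is quantified by luciferase luminescence.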
# aSyn yeast inh = inhibitors of alpha-synuclein toxicity in yeast. Yeast expressing alpha-synuclein, growth rescue, BacTiter-Glo, 24 h. Potency, µM (titrated, usually from 46.1 µM), inactives show at the top dose growth rescue (activation), hits mostly activators. hit rate 0.14% among 370,000. AID 652106; also: % of control where 0% means no effect; nearly all actives have a fitted effect of over 65% in size
#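 Readout is rescue of growth in alpha-synuclein-expressing yeast, so inhibitors of toxicity appear as activators. Growth after 24 hr at 30 deg C in galactose medium is quantified by luminescence.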
# Glioma ERSR ind = inducers of ER stress response in human glioma cells; U87-MG GRP78 promoter luciferase reporter, 16 h; Potency, µM, for inactives: at the highest dose activation, hits mostly activators; hit rate 0.02% among 420,000; AID 602332; also: series mostly up to about 76 µM; % of control where 0% means no effect; nearly all actives have a fitted effect of over 35% in size
#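 Stably transfected U87-MG glioma cells carrying a GRP78-based luciferase sensor; 16 h compound incubation. Luminescence end-point read 10 min after Bright-Glo addition at room temperature.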
# TDP-43 yeast inh = TDP-43 toxicity inhibition in yeast. TDP-43 expressing yeast growth rescue, BacTiter-Glo, 24 h. Potency, µM (series often up to 46.1 µM), for inactives: top-dose growth rescue (activation), usual class: activators. hit rate 1.8% among 410,000. AID 652104; also: % of control where 0% means no effect; nearly all actives have a fitted effect of over 50% in size
#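 In this qHTS, compounds that restore growth of yeast expressing TDP-43 appear as activators. Cells (OD600=0.02, galactose medium, raffinose-pregrown) are incubated with compound 24 hr at 30 deg C and growth is quantified by BacTiter-Glo.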
# AT treatment = potential ataxia-telangiectasia treatments restoring KAP-1 phosphorylation; AID 485349; F2112 A-T fibroblasts, KAP-1 phosphorylation AlphaLISA; neocarzinostatin DNA damage 30 min before lysis; Potency, µM (highest dose often 57.5 µM), without a hit: at the top dose activation, hits mostly activators; hit rate 0.19% among 320,000; also: % of control where 0% means no effect; nearly all actives have a fitted effect of over 45% in size
#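 hTERT-immortalized A-T patient fibroblasts (F2112), 500 cells/well in OPTI-MEM, 1% FBS, got compounds for 60 min, then NCS for 30 min at 37C. Lysates were then assayed for phospho-KAP-1 by AlphaLISA (anti-pKAP1 donor, anti-KAP1 acceptor beads), 6 hr at 25C.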
# * hit, by the source's call; i = inactive; ? = inconclusive; · = no result given. Compounds with a hit are over-represented: about 2.1% of the library has one in this group of screens. Calls follow the shape of the dose curve; as a rule, active = well fitted curve in the direction sought with a large enough effect; inconclusive = small, poorly fitted or top-dose-only effect, or another doubt; inactive = no such curve, though single readings can be large; an effect the other way counts as inactive or inconclusive. Potency is read from the fitted curve at half-maximal effect.
SMILES,Abeta rescue,Mito fusion act,aSyn yeast inh,Glioma ERSR ind,TDP-43 yeast inh,AT treatment
COc1ccc(CN2C(=O)c3cccnc3C2=O)cc1S(=O)(=O)N(C)c1ccc(C)cc1,i,2.6%,1.0%,-5.5%,11.1%,4.7%
Clc1ccc(OCCn2cnc(Cl)c2Cl)cc1,?,-5.4%,19.5%,-7.1%,11.2µM*,0.0%
Cc1ccc(CCNC(=O)c2sc3nc4n(c(=O)c3c2C)CCCC4)cc1,i,·,·,-1.1%,15.8µM*,·
O=C(c1c[nH]c(C(=O)C(Cl)(Cl)Cl)c1)c1c(F)cccc1F,i,-2.4%,-13.2%,-6.7%,-93.5%,-31.8%
O=C(c1ccc(COc2ccc(Cl)cc2Cl)o1)N1CCCC1,i,6.6%,4.3%,?,12.6µM*,-3.6%
COc1ccc(-c2oc3ccccc3c2C(=O)Oc2ccccc2)cc1,i,10.8%,17.0%,-2.6%,3.55µM*,20.3%
COc1ccc(C2CC(c3ccccc3)=NN2C(=O)COC(=O)c2cccnc2)cc1 (configuration not stated),i,19.3%,-0.2%,-3.1%,-6.2%,2.8%
O=C(C[C@H]1C/C=C\C[C@H](NC(=O)OCC2c3ccccc3-c3ccccc32)C(=O)O[C@H](c2ccccc2)CNC1=O)N[C@H](CO)Cc1ccccc1,i,·,-1.1%,28.2µM*,8.1%,5.8%
CCN1C(=O)c2ccccc2C1Nc1cccc(OCCN2CCCCC2)c1 (configuration not stated),·,·,·,-3.3%,·,·
CCOC(=O)[C@]12CCCC=C1N(Cc1ccc(Cl)cc1Cl)C(=O)[C@H](CC(=O)N1CCN(C(=O)c3ccco3)CC1)C2,i,·,28.5%,·,15.8µM*,·
O=C(c1nc2ncccn2n1)N1CCOc2ccc(C(O)C(c3ccccc3)c3ccccc3)cc2C1 (configuration not stated),·,·,·,1.6%,·,·
CCC12CN3CC(C)(CN(C1)C3c1ccc(O)cc1O)C2=O (configuration not stated),i,·,·,-0.5%,17.8%,·
Clc1ccc(OCc2nc(-c3ccc(-n4cccc4)cc3)no2)cc1,i,·,·,-4.5%,5.2%,·
O=C(Nc1ccccc1)OCC1COC(c2ccccc2)(c2ccccc2)O1 (configuration not stated),i,·,11.5%,0.7%,20µM*,·
O=[N+]([O-])c1nn(-c2ccc3c(c2)OCCO3)n(O)c1=NCCCO,i,6.2%,-0.3%,-2.1%,0.9%,0.2%
COc1ccc(NS(=O)(=O)c2ccc3ccccc3c2)c2ncccc12,4.47µM*,23.5%,?,-6.3%,?,-0.3%
Cc1ccc(CCNC(=O)C2CC(c3cccc(F)c3)=NO2)cc1 (configuration not stated),i,26.8%,0.7%,-2.9%,21.1%,14.1µM*
CCC(=O)Nc1ccccc1-c1nc2ccccc2n(CC(=O)c2ccc(C)c(C)c2)c1=O,i,·,·,-2.7%,15.5%,·
CC1CCN(C(=O)C2CCN(S(=O)(=O)c3cc(Cl)ccc3Cl)CC2)CC1,?,1.6%,3.1%,-4.1%,12.6µM*,3.4%
CC(=O)N(C(C)=O)N1C(=O)C2C3c4ccccc4C(c4ccccc43)C2C1=O (configuration not stated),i,1.1%,-21.4%,-5.6%,22.4µM*,13.5%
COc1cc(CN2CCCC(n3cc(C(=O)N4CCCCC4)nn3)C2)cc2c1OCO2 (configuration not stated),·,·,·,-4.3%,·,·
Cc1cc(C)nc(Sc2ncnc3sc4c(c23)CCC4)n1,i,-0.7%,0.0%,-4.2%,20µM*,·
S=C1NC(c2cccs2)=CC(c2ccc(Br)cc2)N1 (configuration not stated),i,?,-6.2%,-3.4%,20µM*,-2.2%
c1ccc2c(CSc3nnc(-c4ccncc4)o3)cccc2c1,i,3.3%,3.4%,-0.1%,28.7%,17.8%
O=C(Nc1ccccn1)c1cccc(S(=O)(=O)N2CCCCC2)c1,i,1.4%,8.1%,1.9%,16.3%,-0.9%
SMILES,Abeta rescue,Mito fusion act,aSyn yeast inh,Glioma ERSR ind,TDP-43 yeast inh,AT treatment
COc1cccc(CN2C(=O)c3ccccc3Sc3ccc(C(=O)OCc4ccco4)cc32)c1,i,·,-0.2%,-3.1%,0.0%,·
CCN=c1scc(-c2ccco2)n1/N=C/c1ccc(O)cc1,i,6.9%,1.7%,15.7%,17.8µM*,·
Cc1ccc(Cl)cc1-n1ncc2c(NC3CCCCC3)ncnc21,i,·,·,-3.1%,12.6µM*,·
COc1ccc(CN2CC[C@H]3C=CC[C@@H](C(=O)NC4CCCCC4)[C@H]3C2=O)cc1OC,·,·,·,2.2%,·,·
NC(=O)COC(=O)c1ccccc1Nc1ccc(SC(F)F)cc1,i,?,-4.3%,3.5%,?,1.6%
COc1ccc2c(c1)CCc1cnc(-n3ncc(C(=O)N(C)CC4CCCN(C)C4)c3C)nc1-2 (configuration not stated),·,·,·,-3.6%,·,·
Cc1ccc(F)cc1-c1ccc(C(=O)N=C(N)N)o1,·,·,·,-0.1%,·,·
FC(F)(F)c1nnc2c(Sc3ccccc3)nc3ccccc3n12,i,-0.5%,-7.0%,11.3%,26.2%,1.3%
COc1ccc(CN2CCCC(c3nc(C)ncc3-c3ccc(F)cc3)C2)c(OC)c1OC (configuration not stated),·,·,·,-0.9%,·,·
Nc1ccc2c(c1Br)Cc1ccccc1-2,i,·,-11.2%,2.0%,35.5µM*,·
CCCCCC(O)(c1ccccc1)C(CN1CCOCC1)c1ccccc1 (configuration not stated),i,7.1%,?,-1.4%,-3.1%,31.6µM*
O=C(N/N=C/C=C/c1ccc([N+](=O)[O-])cc1)C1COc2ccccc2O1 (configuration not stated),i,4.0%,12.2%,-1.4%,0.0%,-7.5%
CCOC(=O)c1noc2ncnc(NCc3ccccc3OC)c12,i,·,·,-2.7%,28.2µM*,·
CCCCCNC(=O)C(C1CC1)n1c(=O)c(-c2ccccc2)nc2ccccc21 (configuration not stated),i,·,-8.8%,·,13.4%,·
COc1ccc(/C(N)=N/OC(=O)CN(C)S(=O)(=O)c2ccccc2)cc1,i,20.3%,4.0%,10.9%,12.6µM*,-1.5%
COc1cccc(/C=N/n2cnc3c(cnn3-c3ccccc3)c2=O)c1,i,-0.5%,-1.3%,-1.0%,7.2%,39.8µM*
Cc1ccc(F)c(S(=O)(=O)NC(=O)C2(C)CCN2C(=O)C2(c3ccc(Cl)cc3)CCC2)c1 (configuration not stated),i,·,-5.2%,11.6%,?,·
S=c1[nH]nc(C2CCCCC2)n1/N=C/c1ccc(Br)cc1,i,-16.5%,5.2%,-3.8%,15.4%,12.6µM*
COc1ccc(-c2nc3cccc(C)n3c2Nc2ccc(C)cc2)cc1,·,·,-15.9%,·,·,·
Cc1cccc(CSCCNC(=O)CSCc2ccc([N+](=O)[O-])cc2)c1,i,15.9%,15.7%,8.2%,17.8µM*,-3.9%
COc1ccc(CNC(=O)c2ccc3c(c2)CCN3S(=O)(=O)c2ccccc2)cc1,i,·,·,-0.1%,18.1%,·
O=C(N/N=C\c1ccccc1O)c1ccccc1O,·,·,·,-5.5%,·,·
